From PubChem BioAssay AID1159580 (chemical genetic matrix, 2015)
Where “and” joins values, the source holds several entries; their conditions need not be identical. Identical values can stand only once. Screen size: about 5,500 compounds; about 2,000 (36%) were called active. Another 18% or so got no clear call; they are omitted. Rule as the data show it: active = normalized growth mostly below about 0.91 (no sharp cut-off); inconclusive = no clear call, values can overlap the other calls; inactive = mostly above about 0.92. The list shows a part of the results.

Assay: chemical genetic growth profiling, strain panel (AID 1159580);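 also: tested at 20 µM; growth read once vehicle control cultures reached saturation at 30 °C; 1 = growth at the plate median or of vehicle wells; lower values mean less growth of the strain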
Conditions: S. cerevisiae deletion strains, growth OD

Measured: normalized growth

CN=C(NC#N)NCCSCc1nc[nH]c1C
inactive: locus YAL013W, strain DEP1, stronger effect = lower value 0.997 | locus YAL021C, strain ccr4, stronger effect = lower value 1 | locus YAL026C, strain drs2, stronger effect = lower value 0.997 | locus YAL030W, strain snc1, stronger effect = lower value 0.998 | locus YAL040C, strain CLN3, stronger effect = lower value 1.01 | locus YBL061C, strain skt5, stronger effect = lower value 0.991 | locus YBR009C, strain hhf1, stronger effect = lower value 0.998 | locus YBR021W, strain FUR4, stronger effect = lower value 0.993 | locus YBR023C, strain chs3, stronger effect = lower value 0.996 | locus YBR171W, strain sec66, stronger effect = lower value 0.996 | locus YBR229C, strain ROT2, stronger effect = lower value 0.969 | locus YBR231C, strain swc5, stronger effect = lower value 1 | locus YBR279W, strain paf1, stronger effect = lower value 0.996 | locus YCL011C, strain gbp2, stronger effect = lower value 0.993 | locus YCL016C, strain dcc1, stronger effect = lower value 0.989 | locus YCL029C, strain bik1, stronger effect = lower value 0.979 | locus YCL061C, strain MRC1, stronger effect = lower value 1 | locus YCL069W, strain vba3, stronger effect = lower value 1.01 | locus YCR088W, strain abp1, stronger effect = lower value 0.998 | locus YDL005C, strain med2, stronger effect = lower value 1.01 | locus YDL035C, strain GPR1, stronger effect = lower value 1.01 | locus YDL040C, strain nat1, stronger effect = lower value 1.01 | locus YDL074C, strain BRE1, stronger effect = lower value 1.01 | locus YDL101C, strain DUN1, stronger effect = lower value 0.984 | locus YDL134C, strain PPH21, stronger effect = lower value 1 | locus YDL185W, strain tfp1, stronger effect = lower value 0.977 | locus YDL192W, strain arf1, stronger effect = lower value 0.995 | locus YDR001C, strain nth1, stronger effect = lower value 1 | locus YDR069C, strain doa4, stronger effect = lower value 0.997 | locus YDR101C, strain arx1, stronger effect = lower value 0.992 | locus YDR137W, strain rgp1, stronger effect = lower value 1.01 | locus YDR150W, strain NUM1, stronger effect = lower value 1 | locus YDR159W, strain sac3, stronger effect = lower value 0.997 | locus YDR162C, strain NBP2, stronger effect = lower value 0.994 | locus YDR195W, strain ref2 0.976 | locus YDR297W, strain sur2, stronger effect = lower value 0.997 | locus YDR318W, strain mcm21, stronger effect = lower value 0.999 | locus YDR334W, strain swr1, stronger effect = lower value 0.996 | locus YDR335W, strain msn5, stronger effect = lower value 1.01 | locus YDR363W, strain ESC2, stronger effect = lower value 0.998 | locus YDR388W, stronger effect = lower value 0.991 | locus YDR392W, strain spt3, stronger effect = lower value 0.905 | locus YDR502C, strain sam2, stronger effect = lower value 1.02 | locus YEL003W, strain gim4, stronger effect = lower value 1.01 | locus YEL037C, strain rad23, stronger effect = lower value 0.998 | locus YEL061C, strain CIN8 (second series), stronger effect = lower value 1 | locus YEL061C, strain CIN8, stronger effect = lower value 0.998 | locus YER002W, strain NOP16, stronger effect = lower value 1.02 | locus YER015W, strain faa2, stronger effect = lower value 1.01 | locus YER016W, strain bim1, stronger effect = lower value 1 | locus YER110C, stronger effect = lower value 0.975 | locus YER111C, strain swi4, stronger effect = lower value 0.993 | locus YER155C, strain BEM2 (second series), stronger effect = lower value 0.97 | locus YER155C, strain BEM2, stronger effect = lower value 0.99 | locus YER167W, strain BCK2, stronger effect = lower value 0.997 | locus YFR010W, strain ubp6, stronger effect = lower value 1 | locus YGL078C, strain dbp3, stronger effect = lower value 0.989 | locus YGL086W, strain mad1, stronger effect = lower value 1 | locus YGL167C, strain pmr1, stronger effect = lower value 0.995 | locus YGL173C, strain kem1, stronger effect = lower value 0.997 | locus YGL227W, strain vid30, stronger effect = lower value 0.991 | locus YGL240W, strain doc1, stronger effect = lower value 0.986 | locus YGL248W, strain PDE1, stronger effect = lower value 0.993 | locus YGL253W, strain hxk2, stronger effect = lower value 0.997 | locus YGR078C, strain PAC10, stronger effect = lower value 0.996 and 1.01 | locus YGR135W, strain pre9, stronger effect = lower value 0.992 | locus YGR229C, strain SMI1, stronger effect = lower value 0.996 | locus YGR252W, strain gcn5, stronger effect = lower value 1.1 | locus YHR013C, strain ard1, stronger effect = lower value 0.972 | locus YHR027C, strain rpn1, stronger effect = lower value 0.993 | locus YHR030C, strain SLT2, stronger effect = lower value 0.977 and 1.03 | locus YHR079C, strain IRE1 (second series), stronger effect = lower value 0.986 | locus YHR079C, strain IRE1, stronger effect = lower value 1.07 | locus YHR094C, strain hxt1, stronger effect = lower value 0.99 | locus YHR129C, strain ARP1, stronger effect = lower value 0.985 | locus YHR142W, strain chs7, stronger effect = lower value 0.998 | locus YHR200W, strain rpn10, stronger effect = lower value 0.99 | locus YIL066C, strain RNR3, stronger effect = lower value 0.998 | locus YIL073C, strain SPO22, stronger effect = lower value 1.01 | locus YIL125W, strain kgd1, stronger effect = lower value 0.992 | locus YIR030C, strain dcg1, stronger effect = lower value 0.991 | locus YJL092W, strain hpr5, stronger effect = lower value 0.994 | locus YJL095W, strain BCK1 (second series), stronger effect = lower value 0.996 | locus YJL095W, strain BCK1, stronger effect = lower value 0.952 and 1.02 | locus YJL115W, strain asf1, stronger effect = lower value 1 | locus YJL129C, strain trk1, stronger effect = lower value 1.01 | locus YJL134W, strain LCB3, stronger effect = lower value 0.996 | locus YJL154C, strain vps35, stronger effect = lower value 1.01 | locus YJL164C, strain tpk1, stronger effect = lower value 0.992 | locus YJL166W, strain qcr8, stronger effect = lower value 1 | locus YJL168C, strain set2, stronger effect = lower value 0.983 | locus YJL187C, strain SWE1 (second series), stronger effect = lower value 0.988 | locus YJL187C, strain SWE1, stronger effect = lower value 1 | locus YJR043C, strain POL32, stronger effect = lower value 0.98 | locus YJR066W, strain TOR1, stronger effect = lower value 0.997
